NP40-soluble protein abundance data for one molecule are collected here from the supplement of paper PMC6411743.

The target in this assay is T1, UniProt Q8TD55|Q8TD55-2.
T1 sequence (whole entry): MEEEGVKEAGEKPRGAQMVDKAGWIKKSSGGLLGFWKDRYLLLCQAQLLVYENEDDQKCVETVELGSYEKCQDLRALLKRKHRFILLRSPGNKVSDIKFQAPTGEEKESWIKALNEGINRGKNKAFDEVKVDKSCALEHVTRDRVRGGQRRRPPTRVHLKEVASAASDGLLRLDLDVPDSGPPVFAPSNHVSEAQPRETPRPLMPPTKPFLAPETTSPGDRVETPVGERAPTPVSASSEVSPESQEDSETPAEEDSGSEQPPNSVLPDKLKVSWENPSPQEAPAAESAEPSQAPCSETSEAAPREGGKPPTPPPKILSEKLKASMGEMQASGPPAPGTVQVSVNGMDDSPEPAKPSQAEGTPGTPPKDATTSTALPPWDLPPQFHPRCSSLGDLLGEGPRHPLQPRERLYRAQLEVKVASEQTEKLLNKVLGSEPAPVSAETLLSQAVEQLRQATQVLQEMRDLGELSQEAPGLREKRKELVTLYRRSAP
The assay can be described thus: NP40-soluble protein abundance relative to vehicle (solubility fold change) (ratio); higher = more soluble protein in presence of GTP. How it is done:
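Solubility proteome profiling in Jurkat crude lysate. Lysate was treated with Mg-GTP (0.1-10 mM) for 10 min at room temperature and 3 min at 37 °C, then solubilised with 0.8% NP40 and benzonase, followed by ultracentrifugation. Proteins were quantified by TMT10 LC-MS/MS; the value is the NP40-soluble abundance relative to the NP40-processed vehicle, from 3 independent experiments.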

± gives the standard deviation of the averaged measurements. Targets with the largest changes are over-represented here; the source holds about 5,400 in all.

Take `Nc1nc2c(ncn2[C@@H]2O[C@H](COP(=O)(O)OP(=O)(O)OP(=O)(O)O)[C@@H](O)[C@H]2O)c(=O)[nH]1` [guanosine triphosphate]: the NP40-soluble protein abundance runs as follows: (concentration: 0.1mM) 1.07 ± 0.12; (concentration: 0.5mM) 0.933 ± 0.0094; (concentration: 1mM) 1.12 ± 0.072; (concentration: 2mM) 0.933 ± 0.018; (concentration: 4mM) 0.96 ± 0.072; (concentration: 6mM) 0.918 ± 0.046. Moreover, the NP40-soluble protein abundance was determined as 0.943 ± 0.13 (concentration: 8mM) and 1.03 ± 0.097 (concentration: 10mM).
